{"source": "PubChem BioAssay AID504339", "about": "(National Center for Advancing Translational Sciences (NCATS), 2011)", "note": "Screen size: about 390,000 compounds; about 17,000 (4.4%) were called active. Inconclusive results (about 8%) are left out. Only a selection was taken, and actives are over-represented in it overall. Values without a mark were called inactive. The call rests on the fitted dose curve; in most records, active means well fitted inhibition curve with a large enough effect; inconclusive means small, poorly fitted or top-dose-only effect; inactive means no such curve, though single readings can be large or run the other way. On the % scale 0 is the no-effect control and ±100 the full control effect; potency means the concentration at half of the fitted maximal effect."}
{"molecular_target": "Lysine-specific demethylase 4A (Homo sapiens) (UniProt O75164)", "sequence (O75164 whole entry, looked up, the tested form may be a part)": "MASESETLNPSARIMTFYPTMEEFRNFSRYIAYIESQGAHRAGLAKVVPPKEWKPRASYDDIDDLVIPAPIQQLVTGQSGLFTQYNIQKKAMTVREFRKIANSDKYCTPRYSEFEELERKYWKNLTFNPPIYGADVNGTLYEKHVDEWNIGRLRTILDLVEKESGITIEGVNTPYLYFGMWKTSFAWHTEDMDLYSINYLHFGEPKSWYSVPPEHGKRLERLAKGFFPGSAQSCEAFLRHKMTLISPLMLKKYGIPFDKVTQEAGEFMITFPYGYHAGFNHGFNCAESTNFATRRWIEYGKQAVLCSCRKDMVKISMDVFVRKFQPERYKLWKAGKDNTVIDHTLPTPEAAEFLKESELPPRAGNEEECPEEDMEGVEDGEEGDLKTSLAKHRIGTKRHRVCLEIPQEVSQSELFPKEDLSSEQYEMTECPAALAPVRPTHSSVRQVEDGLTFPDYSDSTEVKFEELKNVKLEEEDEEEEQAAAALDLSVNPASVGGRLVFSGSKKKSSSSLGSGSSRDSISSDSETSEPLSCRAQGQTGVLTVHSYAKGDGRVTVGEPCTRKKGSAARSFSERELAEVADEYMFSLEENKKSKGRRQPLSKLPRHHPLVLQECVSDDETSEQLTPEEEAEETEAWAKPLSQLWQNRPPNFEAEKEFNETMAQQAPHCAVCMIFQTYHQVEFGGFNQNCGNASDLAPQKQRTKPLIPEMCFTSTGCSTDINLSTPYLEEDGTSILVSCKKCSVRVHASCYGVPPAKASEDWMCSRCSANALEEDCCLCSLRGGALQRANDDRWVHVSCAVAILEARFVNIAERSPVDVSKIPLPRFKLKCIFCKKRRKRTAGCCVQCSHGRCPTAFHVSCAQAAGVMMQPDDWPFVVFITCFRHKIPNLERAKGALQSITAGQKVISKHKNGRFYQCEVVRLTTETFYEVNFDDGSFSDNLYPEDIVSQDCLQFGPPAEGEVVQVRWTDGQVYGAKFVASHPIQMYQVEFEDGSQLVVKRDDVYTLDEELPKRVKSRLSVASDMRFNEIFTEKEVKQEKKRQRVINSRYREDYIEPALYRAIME", "test": "qHTS Assay for Inhibitors of JMJD2A-Tudor Domain; further: nearly all actives have a fitted effect of over 50% in size", "details": "AlphaScreen JMJD2A-Tudor / H3K4me3 peptide binding; series mostly up to 114 µM; activity change, negative = inhibition: at the top concentration", "source_text": "JMJD2A is a jumonji-domain-containing lysine demethylase that uses Fe(II) together with 2-OG to effect oxidative demethylation of histones. Methylation is one of many […] modification that affect epigenetic transcription. […] It is proposed that the functions of JmjD2A binding to the histones, is to maintain marks after they are installed and to spread the modifications by […], establishing a self-propagating cycle for rapid methylation over a large area of chromatin. […] Thus, small molecule targeting of the JMJD2A-tudor domain interaction with its target methylhistone mark is expected to enable sophisticated experiments probing the fine regulatory pathways leading to selective demethylation of a given methyllysine locus based on the methylation state of adjacent histone marks. A quantitative high throughput AlphaScreen has been developed to identify small molecule inhibitors based on a protocol published by NCGC and SGC [4].\nAlthough AlphaScreen has significant advantages with its utility in a variety of epigenetic target assays, the primary screening data provided in this deposition should be used with caution due to the prevalence of screening artifacts. The top compound concentration tested was high (>100uM) in this assay, which increases number of actives and potential artifacts. An AlphaScreen counterscreen is highly recommended to be run against any putative actives to eliminate non-specific artifacts. Alternatively, one can use other AlphaScreen assays in PubChem to filter out promiscuous hits.\n[1] Lee, J. et al. Distinct binding modes specify the recognition of methylated histone H3K4 and H4K20 by JMJD2A-tudor. Nat Struct Mol Biol. 15(1); 109-11. 2008. PMID: 18084306\n[2] Yasgar, et al. Compound Management for Quantitative High-Throughput Screening. JALA. 2008 Apr;13(2):79-89. PMID: 18496600\n[3] Inglese, et al. Quantitative high-throughput screening: a titration-based approach that efficiently identifies biological activities in large chemical libraries. Proc Natl Acad Sci. 1;103(31):11473-8. 2006. PMID: 16864780\n[4] Quinn et al. A homogeneous method for investigation of methyl-dependent protein-protein interactions in epigenetics. Nucleic Acids Res., 38(2):e11. 2010. PMID: […]\n[5] Baell,Holloway. New substructure filters for removal of pan assay interference compounds (PAINS) from screening libraries and for their exclusion in bioassays. J Med Chem. 53(7):2719-40. 2010. PMID: 20131845\nNIH Molecular Libraries Probe Production Network [MLPCN]\nNIH Chemical Genomics Center [NCGC]\nStructural Genomics Consortium (SGC)\nTo each well of a 1,536w plate, 2ul of JMJD2A-Tudor (final 100nM) and 1ul biotinylated histone peptide methylated at Lys4 [b-H3(1-18)K4me3] (final 50nM) were added in 1x PBS buffer, pH 7.4, containing 0.01% Tween-20, using a nanoliter dispenser. Formation of a protein-peptide complex proceeded at room temperature for 30 min. A Kalypsys pin-tool transferred 23nl of library compound solution in DMSO to each well. Following a 30 min incubation of the protein-peptide complex with compounds at room temperature, a mixture of 40 µg/mL each streptavidin-coated donor and nickel chelate acceptor AlphaScreen beads (final 10 µg/mL) was added in a 1ul dispense for a final volume of 4ul, followed by a brief centrifugation (1000 rpm, 1 min). Plates were incubated protected from the light for 20 min at room temperature. Microplates were then read on an EnVision multilabel plate reader using the 1,536 plate HTS AlphaScreen aperture (excitation time 80 ms, measurement time 240 ms).", "units": {"activity change, negative = inhibition": "%"}}
{"smiles": "CC(C)c1ccc(NC(=O)C2CCN(c3nc(-c4ccc(C(C)C)cc4)no3)CC2)cc1", "activity change, negative = inhibition": -15.6}
{"smiles": "O=C(OCc1cc(=O)n2nc(C3CC3)sc2n1)c1ccccc1Cl", "activity change, negative = inhibition": -14}
{"smiles": "O=[N+]([O-])c1ccc(S(=O)(=O)N2CCN(c3nc(-c4ccccc4)nc4ccccc34)CC2)cc1", "activity change, negative = inhibition": -12.1}
{"smiles": "O=C(NCc1ccccn1)[C@]1(C(F)(F)F)C[C@H](CCc2ccccc2)CCCO1", "Potency": "39.8 µM (active)"}
{"smiles": "O=C(COc1ccccc1[N+](=O)[O-])N/N=C/c1ccc[nH]1", "activity change, negative = inhibition": -25.3}
{"smiles": "O=S(=O)(Nc1cccc2cccnc12)c1cccc2cccnc12", "activity change, negative = inhibition": -32.2}
{"smiles": "Cc1ccc(S(=O)(=O)N/N=C\\c2cc3c(cc2[N+](=O)[O-])OCO3)cc1", "activity change, negative = inhibition": -19}
{"smiles": "O=S(=O)(NCCc1nnc2ccc(SCc3ccc(Cl)cc3Cl)nn12)c1ccccc1", "activity change, negative = inhibition": -28.2}
{"smiles": "COc1ccc(N2CCN(C(=O)CSc3nnc4ncccn34)CC2)cc1", "activity change, negative = inhibition": -19.9}
{"smiles": "COc1cccc(CNCCSc2nnnn2C)c1OCc1ccccc1Cl", "activity change, negative = inhibition": -2.24}
{"smiles": "CCOc1ccccc1OCCCNCc1ccccc1", "Potency": "5.01 µM (active)"}
{"smiles": "Cc1cc(C(=O)Nc2cccc(C(F)(F)F)c2)c2c(C)nn(-c3cccc(F)c3)c2n1", "activity change, negative = inhibition": 20.1}
{"smiles": "CCOC(=O)CSc1nnc(CNC(=O)c2cccs2)n1-c1cc(OC)ccc1OC", "activity change, negative = inhibition": -5.76}
{"smiles": "COc1ccc(Br)cc1CNC(=O)c1cc(=O)[nH]c2ccc(S(=O)(=O)N3CCCC3)cc12", "activity change, negative = inhibition": -9.79}
{"smiles": "Cc1nc(-c2ccccc2)sc1C(=O)/C=C/N(C)C", "Potency": "44.7 µM (active)"}
{"smiles": "CCc1ccc(S(=O)(=O)c2nnn3c2nc(NCc2ccccc2OC)c2cc(Cl)ccc23)cc1", "activity change, negative = inhibition": 2.18}
{"smiles": "Cc1ccc2ncc(C(=O)Nc3ccc(OC(F)(F)F)cc3)c(=O)n2c1", "activity change, negative = inhibition": -2.55}
{"smiles": "Cc1ccc(C)c(Cn2c(C)c(CNCc3ccc(F)cc3)c(C(=O)O)c2C)c1", "activity change, negative = inhibition": -25.5}
{"smiles": "Cc1ccc(NC(=O)c2cc(-c3ccc(C)o3)nc3ccccc23)nc1", "Potency": "35.5 µM (active)"}
{"smiles": "CCOc1ccc(N2CC(C)Cn3c2nc2c3c(=O)n(Cc3c(F)cccc3Cl)c(=O)n2C)cc1", "note": "(stereo unspecified)", "activity change, negative = inhibition": 5.3}
{"smiles": "CSc1ncc(C(=O)NCc2ccccc2Cl)c(C(F)(F)F)n1", "activity change, negative = inhibition": -0.99}
{"smiles": "Cc1ccccc1NC(=O)Cn1c(=O)n(CCCCC(=O)NCc2ccccc2Cl)c(=O)c2ccccc21", "activity change, negative = inhibition": -7.85}
{"smiles": "C#CCOc1ccc(C2CC(=O)Nc3c2c(C)nn3-c2nc(C)cc(C)n2)cc1", "note": "(stereo unspecified)", "activity change, negative = inhibition": -27.2}
{"smiles": "CN(C)Cc1cn(-c2ccccc2)nc1-c1ccccc1", "activity change, negative = inhibition": -7.09}
{"smiles": "CCC(=O)N1CCc2cc(S(=O)(=O)NC(C(=O)NCCc3ccc(C)cc3)C(C)C)ccc21", "note": "(stereo unspecified)", "activity change, negative = inhibition": -18.3}
{"smiles": "CCOc1ccc(C2c3[nH]c4ccccc4c3CCN2Cc2cn(CC)nc2C)cc1", "note": "(stereo unspecified)", "activity change, negative = inhibition": -29.1}
{"smiles": "Cc1coc2c(O)cc3c(c12)OC1(N2CCCCC2)C(=O)NCCCC31", "note": "(stereo unspecified)", "Potency": "20 µM (active)"}
{"smiles": "COc1ccc(CCNc2ncnc3onc(-c4ccc(Cl)cc4)c23)c(OC)c1", "activity change, negative = inhibition": 3.24}
{"smiles": "CCc1nc(NCCO)c(C#N)c2c1CCCC2", "activity change, negative = inhibition": -15}
{"smiles": "O=C(O)c1cccc2c1C(=O)N(C1CCCCC1)C2", "activity change, negative = inhibition": -27.1}
{"smiles": "CCC(C)NC(=O)Cn1c(=O)n(-c2ccc(Cl)cc2)c(=O)c2c3c(sc21)CCCC3", "note": "(stereo unspecified)", "activity change, negative = inhibition": -4.1}
{"smiles": "COc1ccc(CNC(=O)CSCc2nc(-c3ccccc3F)oc2C)cc1", "activity change, negative = inhibition": -6.4}
{"smiles": "COc1ccccc1CNC(=O)CCCCn1c(=O)c2ccccc2n(CC(=O)Nc2cc(Cl)ccc2C)c1=O", "activity change, negative = inhibition": -10.9}
{"smiles": "COc1ccc(C)cc1N(C)C(=O)c1c(C)oc2ncnc(N3CCOCC3)c12", "activity change, negative = inhibition": -14.6}
{"smiles": "CCOc1nc(NCCN2CCOCC2)nc(Nc2ccc(C)cc2)n1", "activity change, negative = inhibition": -20.1}
{"smiles": "COc1cc(CN(C(=O)c2ccccc2Br)c2ccccn2)cc(OC)c1OC", "activity change, negative = inhibition": -2.98}
{"smiles": "CC(C)c1ccc(Cc2nnc(NCCCO)[nH]c2=O)cc1", "activity change, negative = inhibition": -11.2}
{"smiles": "CCC1CCCCN1C(=S)Nc1ccc(C(C)=O)cc1", "note": "(stereo unspecified)", "activity change, negative = inhibition": -17.2}
{"smiles": "COc1ccc(-c2cc(C(F)(F)F)n3nc(-c4ccccc4)cc3n2)cc1OC", "activity change, negative = inhibition": 29.5}
{"smiles": "CC(C)c1cc(C(=O)O)n[nH]1", "Potency": "28.2 µM (active)"}
{"smiles": "O=C(CCN1CCc2ccccc2C(O)(c2ccccc2)C1)c1ccc2c(c1)OCCO2", "note": "(stereo unspecified)", "Potency": "79.4 µM (active)"}
{"smiles": "CC1CCCN(c2csc3ccc(F)cc3c2=O)C1", "note": "(stereo unspecified)", "activity change, negative = inhibition": -24}
{"smiles": "Cc1ccccc1NC(=O)Cn1c(=O)n(CCc2ccccc2)c(=O)c2ccccc21", "activity change, negative = inhibition": -13}
{"smiles": "COc1ccccc1C1C(C(=O)N2CCCCC2)=C(C)Nc2nc3ccccc3n21", "note": "(stereo unspecified)", "activity change, negative = inhibition": -17.1}
{"smiles": "COc1ccccc1OCCCCCCN1CCN(C)CC1", "activity change, negative = inhibition": -32.2}
{"smiles": "CCOc1c(CNCc2ccc(C(=O)O)cc2)cccc1OC", "activity change, negative = inhibition": 0}
{"smiles": "COc1ccc(CCCc2nnc(SCc3nc4ccccc4c(=O)[nH]3)n2C)cc1", "Potency": "15.8 µM (active)"}
{"smiles": "CCC(C)c1ccc2oc(-c3ccc(NC(=O)c4cc5ccccc5o4)cc3)nc2c1", "note": "(stereo unspecified)", "activity change, negative = inhibition": -14.5}
{"smiles": "Cc1ccc2[nH]c3c(=O)n(CC(=O)NC(C)C)ncc3c2c1", "activity change, negative = inhibition": -6.8}
{"smiles": "O=S(=O)(N/N=C\\c1cccn1-c1ccccc1)c1ccc2ccccc2c1", "Potency": "50.1 µM (active)"}
{"smiles": "O=C(NCc1ccc2c(c1)OCO2)C12CC3CC(CC(C3)C1)C2", "activity change, negative = inhibition": -2.7}
